For eight compounds, growth results are on record in PubChem BioAssay (NCI).

Among the test systems are DU-145 prostate; K-562 leukemia; MALME-3M melanoma; MDA-MB-231 breast; RXF 393 renal; SF-268 CNS; SF-295 CNS; UACC-257 melanoma; M14 melanoma; HCT-15 colon; HT29 colon; SNB-75 CNS; SNB-19 CNS; U251 CNS; PC-3 prostate; SK-MEL-5 melanoma; UACC-62 melanoma; LOX IMVI melanoma; SK-MEL-28 melanoma.
What all share (test): NCI-60 one-dose screen, 48 h (100 = growth as untreated, 0 = no growth, -100 = all killed)
Settings in all cases: 10 µM unless noted

SMILES strings stand for the structures. This is part of a sample that, as a whole, favours compounds with a hit. Of some 83,000 tested, about 20% had one in any assay.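 In brief: 96-well plates, 48 h treatment, single concentration, percent growth endpoint.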 Values without a mark were called inactive. Calls of active or inactive are those of the source. How the source made its calls: active means growth percent below 10; inactive means the rest.

For `C=C1CC[C@@H]2[C@](C)(COC(C)=O)[C@H](OC(C)=O)CC[C@@]2(C)[C@@H]1CC(Nc1ccc(S(=O)(=O)Nc2ccc(Cl)nn2)cc1)C1=CCOC1=O` (some centres not stated), the growth in the assay with DU-145 prostate was 40.2%; with K-562 leukemia, 6.81% (active); in the assay with MALME-3M melanoma it was 55.3%; with MDA-MB-231 breast, 23.8%; in the assay on RXF 393 renal, -13.4% (active); in the assay on SF-268 CNS, 43.3%. The growth in the assay with SF-295 CNS is 92.8%; in the assay on UACC-257 melanoma, 44%; with M14 melanoma, 10.7%; in the assay with HCT-15 colon, -18.4% (active); in the assay on HT29 colon, -18.3% (active); in the assay with SNB-75 CNS, 25.2%. Moreover, the growth was 76% in the assay with SNB-19 CNS; -41.2% (active) in the assay with U251 CNS; 38.4% in the assay with PC-3 prostate; 35.8% in the assay with SK-MEL-5 melanoma; -50% (active) in the assay with UACC-62 melanoma; -84.6% (active) with LOX IMVI melanoma. The growth in the assay with SK-MEL-28 melanoma is 6.66% (active).
For the compound `CC/C=C\C[C@H](O)C/C=C1/C(=O)C=C[C@@H]1C/C=C\CCCC(=O)NC`, the growth in the assay with DU-145 prostate was 15%; in the assay on K-562 leukemia, 0.291% (active); in the assay on MALME-3M melanoma it was -27.9% (active); in the assay with MDA-MB-231 breast it was 26.5%; in the assay on RXF 393 renal, -79.1% (active); with SF-268 CNS, 27.7%. Further, the growth with SF-295 CNS was 8.54% (active); in the assay with UACC-257 melanoma, -19% (active); in the assay with M14 melanoma, 6.09% (active); with HCT-15 colon, -28.4% (active); in the assay with HT29 colon, 0.814% (active); with SNB-75 CNS, 62.5%. Besides, the growth with SNB-19 CNS was 22.5%; with U251 CNS it was -8.98% (active); in the assay on PC-3 prostate, 13.6%; in the assay with SK-MEL-5 melanoma it was -94.5% (active); with UACC-62 melanoma, -45.3% (active); in the assay with LOX IMVI melanoma, -72.2% (active). Moreover, the growth in the assay on SK-MEL-28 melanoma is -17.1% (active).
For `C=C1CC[C@@H]2[C@](C)(COC(C)=O)[C@H](OC(C)=O)CC[C@@]2(C)[C@@H]1CC(Nc1ccc(S(=O)(=O)Nc2nc(C)cc(C)n2)cc1)C1=CCOC1=O` (some centres not stated), the growth in the assay on DU-145 prostate was 82.3%; in the assay with K-562 leukemia, 19.1%; in the assay on MALME-3M melanoma it was 96.3%; in the assay with MDA-MB-231 breast, 107%; in the assay with RXF 393 renal, 85.1%; with SF-268 CNS, 93.3%. Further, the growth in the assay with SF-295 CNS was 97%; in the assay with UACC-257 melanoma it was 67.9%; in the assay on M14 melanoma, 63.8%; in the assay with HCT-15 colon, 49.2%; in the assay on HT29 colon it was 46.2%; in the assay on SNB-75 CNS, 44.6%. The growth in the assay on SNB-19 CNS was 100%; with U251 CNS, 48.2%; with PC-3 prostate, 65.2%; in the assay on SK-MEL-5 melanoma it was 74.2%; in the assay on UACC-62 melanoma, 32.9%; with LOX IMVI melanoma, -60.6% (active). Further, the growth with SK-MEL-28 melanoma is 83.5%.
`O=C1c2cccnc2C(=O)c2c1c(C(=O)OCCN1CCOCC1)c1ccccn21`: the growth in the assay on DU-145 prostate is -20.3% (active); in the assay on K-562 leukemia, -16% (active); in the assay on MALME-3M melanoma, -64.8% (active); in the assay on MDA-MB-231 breast, 9.01% (active); in the assay with RXF 393 renal, 10.7%; with SF-268 CNS, 13%. Besides, the growth with SF-295 CNS is -47% (active); in the assay on UACC-257 melanoma, -47% (active); with M14 melanoma, -58.7% (active); in the assay on HCT-15 colon it was -65.6% (active); with HT29 colon, -35.4% (active); in the assay with SNB-75 CNS, -13.9% (active). Further, the growth in the assay on SNB-19 CNS is 3.55% (active); in the assay with U251 CNS it was -47.5% (active); with PC-3 prostate, 15.3%; in the assay with SK-MEL-5 melanoma, -90.5% (active); with UACC-62 melanoma it was -52.7% (active); in the assay on LOX IMVI melanoma, -46% (active). Further, in the assay on SK-MEL-28 melanoma, the growth is -3.26% (active).
On to `C=C1CCC2C3(C)COC(C)(C)OC3CCC2(C)C1C/C=C1/C(=O)OCC1OC(C)=O` (configuration not stated), for which the growth in the assay on DU-145 prostate was 42.4%; in the assay on K-562 leukemia, 9.82% (active); in the assay on MALME-3M melanoma, 71.9%; in the assay on MDA-MB-231 breast, 86.2%; in the assay with RXF 393 renal, -53.8% (active); in the assay with SF-268 CNS it was 63.4%. For the same compound, the growth in the assay on SF-295 CNS is 116%; in the assay on UACC-257 melanoma, 20.2%; in the assay with M14 melanoma, 19.3%; in the assay on HCT-15 colon, 33.8%; in the assay on HT29 colon it was 18.4%; in the assay on SNB-75 CNS, 58%. Also, the growth in the assay with SNB-19 CNS is 110%; in the assay with U251 CNS, 36.7%; in the assay with PC-3 prostate it was 56.4%; in the assay with SK-MEL-5 melanoma it was 56.9%; with UACC-62 melanoma, 41.9%; with LOX IMVI melanoma it was 8.63% (active). The growth in the assay on SK-MEL-28 melanoma is 69.6%.
For `Oc1cc(O)c2c(=S)cc(-c3ccc(Cl)cc3)oc2c1`, the growth is 36.9% in the assay on DU-145 prostate; 28.2% in the assay with K-562 leukemia; 22.7% in the assay on MALME-3M melanoma; 21.6% in the assay on MDA-MB-231 breast; 64.6% in the assay with RXF 393 renal; 36.8% in the assay on SF-268 CNS. Further, the growth was 91.4% in the assay on SF-295 CNS; 32.9% in the assay with UACC-257 melanoma; 31.4% in the assay with M14 melanoma; 25.4% in the assay with HCT-15 colon; 92.8% with HT29 colon; 48.3% with SNB-75 CNS. In addition, the growth in the assay with SNB-19 CNS was 17.5%; with U251 CNS it was 19.6%; with PC-3 prostate it was 28.4%; in the assay with SK-MEL-5 melanoma, 3.09% (active); with UACC-62 melanoma, 22.6%; with LOX IMVI melanoma, 38.6%. In the assay with SK-MEL-28 melanoma, the growth was 40.5%.
As for `CC/C=C\C[C@H](F)C/C=C1/C(=O)C=C[C@@H]1C/C=C\CCCC(=O)O`, the growth with DU-145 prostate is 66.3%; in the assay with K-562 leukemia, 10.3%; with MALME-3M melanoma it was 59.2%; with MDA-MB-231 breast it was 73%; in the assay with RXF 393 renal it was 75%; in the assay with SF-268 CNS, 82.3%. In addition, the growth is 96.2% in the assay with SF-295 CNS; 49.7% with UACC-257 melanoma; 32.1% with M14 melanoma; 29.4% with HCT-15 colon; 29.5% in the assay on HT29 colon; 81.4% with SNB-75 CNS. The growth in the assay with SNB-19 CNS is 63.5%; in the assay with U251 CNS, 19.2%; in the assay on PC-3 prostate it was 55%; in the assay with SK-MEL-5 melanoma, 15.5%; with UACC-62 melanoma, 27.5%; with LOX IMVI melanoma it was -42.6% (active). For the same compound, the growth with SK-MEL-28 melanoma is 46.7%.
As for `CN(C)c1ccc(C2Nc3ccccc3-n3cccc32)cc1` (configuration not stated), the growth was 114% in the assay on DU-145 prostate; 121% with K-562 leukemia; 99.6% with MALME-3M melanoma; 96.5% in the assay on MDA-MB-231 breast; 98.5% in the assay with RXF 393 renal; 103% with SF-268 CNS. Further, the growth in the assay with SF-295 CNS was 102%; in the assay with UACC-257 melanoma, 111%; in the assay with M14 melanoma, 99.1%; with HCT-15 colon, 89.7%; with HT29 colon, 99.9%; with SNB-75 CNS it was 107%. For the same compound, the growth with SNB-19 CNS was 94.7%; in the assay with U251 CNS it was 95.6%; in the assay with PC-3 prostate it was 66.4%; in the assay with SK-MEL-5 melanoma, 93.2%; in the assay on UACC-62 melanoma it was 79%; in the assay on LOX IMVI melanoma it was 103%. Moreover, in the assay with SK-MEL-28 melanoma, the growth is 107%.
